Data on 45 molecules can be found in article PMC4336329 (PLoS ONE, 2015).

The campaign covered roughly 310,000 compounds. About 14,000 (4.5%) showed an effect of 50% or more. Effects have a minus sign here. The full list was thinned out, with strong results kept by preference.
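Further: peak tail current of the secondary pulse compared with the same well before compound.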

The target in this assay is human ether-à-go-go-related gene (hERG) potassium channel (human, UniProt Q12809). Description: primary screen, population patch clamp on CHO cells stably expressing hERG; higher = less effect of the substance.
Chain of human ether-à-go-go-related gene (hERG) potassium channel (Q12809 whole entry, looked up): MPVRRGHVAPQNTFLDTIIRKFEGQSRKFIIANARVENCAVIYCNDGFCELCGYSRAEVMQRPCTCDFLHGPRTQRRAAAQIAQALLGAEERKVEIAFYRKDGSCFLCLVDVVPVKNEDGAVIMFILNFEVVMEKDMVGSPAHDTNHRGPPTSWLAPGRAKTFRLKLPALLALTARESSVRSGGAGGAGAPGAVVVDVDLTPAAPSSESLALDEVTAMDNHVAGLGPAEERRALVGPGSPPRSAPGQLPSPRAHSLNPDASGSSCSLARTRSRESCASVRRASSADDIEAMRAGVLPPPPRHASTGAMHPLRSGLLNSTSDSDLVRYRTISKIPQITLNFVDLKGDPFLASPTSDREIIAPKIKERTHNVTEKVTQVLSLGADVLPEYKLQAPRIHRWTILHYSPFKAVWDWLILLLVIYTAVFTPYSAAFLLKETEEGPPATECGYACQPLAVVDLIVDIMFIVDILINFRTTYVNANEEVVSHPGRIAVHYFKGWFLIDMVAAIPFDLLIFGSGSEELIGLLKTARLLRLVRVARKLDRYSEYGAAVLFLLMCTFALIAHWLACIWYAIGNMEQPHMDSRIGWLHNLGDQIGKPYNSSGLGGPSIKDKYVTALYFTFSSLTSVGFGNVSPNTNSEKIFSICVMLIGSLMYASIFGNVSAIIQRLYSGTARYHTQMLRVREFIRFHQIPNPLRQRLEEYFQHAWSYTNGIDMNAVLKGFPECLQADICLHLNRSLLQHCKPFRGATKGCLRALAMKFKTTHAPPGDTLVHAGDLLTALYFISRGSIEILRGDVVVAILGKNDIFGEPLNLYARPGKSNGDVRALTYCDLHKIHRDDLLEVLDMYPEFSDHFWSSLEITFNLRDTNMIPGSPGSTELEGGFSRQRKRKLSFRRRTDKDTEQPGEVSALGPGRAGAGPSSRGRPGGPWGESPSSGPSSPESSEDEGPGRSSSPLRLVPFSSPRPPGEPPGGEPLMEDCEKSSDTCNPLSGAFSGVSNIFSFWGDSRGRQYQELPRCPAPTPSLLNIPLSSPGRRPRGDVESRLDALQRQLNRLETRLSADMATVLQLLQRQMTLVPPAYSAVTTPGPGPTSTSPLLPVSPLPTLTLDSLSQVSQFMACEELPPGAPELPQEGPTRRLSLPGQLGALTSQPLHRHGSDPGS
As for `Nc1nc(NCCCN2CCOCC2)nc(Nc2ccccc2)c1[N+](=O)[O-]`, the “hERG current change (%, negative = inhibition) at 10uM” value is -36.5%.
To `COc1ccccc1NC(=O)C1CCCN(c2ncnc3c2nc2n3CCCCC2)C1` (stereo not drawn) belongs -45.5%; to `CN(C)CCN(Cc1ccccc1)S(=O)(=O)c1ccc(-c2ccc(=O)[nH]n2)s1`, -67.4%; to `CN1c2ccccc2Oc2nnc(N3CCN(Cc4ccccc4)CC3)cc21`, -78%.
As for `O=C(c1ccoc1)N1CCC(CO)(CCc2ccccc2)CC1`, the “hERG current change (%, negative = inhibition) at 10uM” value turned out to be -28.7%.
Next, `COc1ccc([C@H]2CC(=O)C=C(/C=C/c3ccc(C(F)(F)F)cc3)C2)cc1`: -62.9%.
To `CCCCN(CC)CCCNC(=O)C1CCN(c2ncnc3c2sc2cccc(F)c23)CC1` belongs -70.3%.
With `COc1ccc(/C=N/N2CCN(Cc3ccccc3)CC2)cc1`, the “hERG current change (%, negative = inhibition) at 10uM” value was -2.63%.
To `Cc1noc(C)c1C(=O)N1CCCC(C(=O)c2cccc(C(F)(F)F)c2)C1` (stereo not drawn) belongs -22.6%.
Next, `CCOC(=O)C1CCCN(C2=NC(=O)/C(=C/c3ccc(OC)cc3OC)S2)C1` (stereo not drawn): -52.6%; `O=C(c1ccc(F)cc1)C1CCN(C(=S)Nc2ccccc2Cl)CC1`: 0.35%; `CC(C)OCCCNC(=S)N1CCC(C(=O)c2ccc3c(c2)OCCO3)CC1`: -22.9%.
Next, `CCN(CC)S(=O)(=O)c1cc(C(=O)Nc2cccnc2Cl)ccc1Cl`: 8.87%.
For `CC(C)(C)c1nc2scc(-c3ccc(Br)cc3)c2c(=O)o1`, the “hERG current change (%, negative = inhibition) at 10uM” value is 7.26%.
In the case of `Cc1cc[n+](CC(=O)c2ccc3c(c2)OCCO3)cc1.[Br-]`, the “hERG current change (%, negative = inhibition) at 10uM” value came out at -22.2%.
Next, `O=C(Cc1ccccn1)c1ccccc1`: 30.3%.
To `COc1ccc(C(=O)C2CCN(C(=S)NCC3CCCO3)CC2)cc1` (stereo not drawn) belongs -7.23%.
On to `Cc1ccc(S(=O)(=O)N2CCN(c3ccc([N+](=O)[O-])c(Sc4nncn4C)c3)CC2)cc1`, for which the “hERG current change (%, negative = inhibition) at 10uM” value was -62.3%.
Next, `CCOC(=O)C1(CCOC)CCN(Cc2nc(-c3cccs3)oc2C)CC1`: -30.8%.
Next, `Cc1occc1-c1nnc(SCC(=O)NC2CCCC2)n1-c1ccccc1`: -74.8%; `O=C1NC(c2ccc3c(c2)OCO3)Nc2ccccc21` (stereo not drawn): 10.5%; `CC1Oc2ccccc2N(CC(=O)N(Cc2ccccc2)Cc2ccccn2)C1=O` (stereo not drawn): 0.288%.
Take `Cc1ccc(-n2c(O)c(C=NC3CCS(=O)(=O)C3)c3ccccc3c2=O)c(C)c1` (stereo not drawn): the “hERG current change (%, negative = inhibition) at 10uM” value is on record as -0.346%.
Regarding `COc1ccccc1C(=O)Nc1ccnn1C1CCN(Cc2ccn[nH]2)CC1`, the “hERG current change (%, negative = inhibition) at 10uM” value came out at -36.1%.
Next, `CCCCNC(=O)C1CC(c2ccc(C(F)(F)F)cc2)=NO1` (stereo not drawn): 3.73%; `CCCCc1nc2ccccc2[nH]1`: 14.2%; `COc1cccc(CNCc2ccccn2)c1OC`: 5.32%.
As to `O=c1c2ccc(Cl)cc2[nH]c(=S)n1CCCN1CCOCC1`, the “hERG current change (%, negative = inhibition) at 10uM” value is -22.6%.
Next, `FC(F)(F)c1ccc(N2CCN(c3ncnc4c3nnn4Cc3ccccc3)CC2)nc1`: -2.11%; `CCOc1ccc(C(=O)Nc2nc(C)cc(C)n2)cc1[N+](=O)[O-]`: -49.6%; `COc1ccc2c(c1)CC/C(=C/c1ccccn1)C2=O`: 3.19%.
As to `Cc1ccc(Cl)cc1NC(=S)N(CCCN1CCN(C)CC1)Cc1cccs1`, the “hERG current change (%, negative = inhibition) at 10uM” value was -61.7%.
As for `Cc1ccc(NC(=S)NCC2CCN(C(C)c3ccccc3)C2)cc1C` (stereo not drawn), the “hERG current change (%, negative = inhibition) at 10uM” value came to -44.6%.
Next, `Cc1ccc(-c2nc(CSCC(=O)NCCCN3CCOCC3)c(C)o2)cc1`: 14.1%.
Turning to `Cc1cc(C(=O)COC(=O)C2=NNC(=O)CC2)c(C)n1-c1ccc(OC(F)F)cc1`, the “hERG current change (%, negative = inhibition) at 10uM” value is reported as -48.4%.
To `O=C(NCCCN1CCOCC1)C(=O)NCC1OCCN1S(=O)(=O)c1ccc(F)cc1` (stereo not drawn) belongs -10.2%.
To `Cc1ccc(NC(=O)Cn2nc(C)c3ccccc3c2=O)c(C)c1` belongs 10.2%.
As to `Cc1cc(N2CCN(C(=O)c3ccco3)CC2)n2ncnc2n1`, the “hERG current change (%, negative = inhibition) at 10uM” value was -30.3%.
Next, `CN1CCN(c2ccc(S(=O)(=O)N3CCOCC3)cc2NC(=O)COc2ccc(F)cc2Cl)CC1`: -61.5%; `C=CCOc1ccccc1CN1CCC(CO)(CCOc2ccccc2)CC1`: -81.9%; `O=[N+]([O-])c1ccc(Sc2ccccc2)nc1`: 8.82%.
Take `O=C(N/N=C/c1ccc([N+](=O)[O-])cc1)c1c[nH]c2ccccc12`: the “hERG current change (%, negative = inhibition) at 10uM” value was 19.1%.
Next, `CSc1ccc(S(=O)(=O)NCC(=O)OCC(=O)NCc2ccco2)cc1[N+](=O)[O-]`: -61.7%; `Cc1cccc(N2C(=O)CC(NNc3nc4ccccc4s3)C2=O)c1` (stereo not drawn): 10.6%; `CCN(CC)CCN(C(=O)c1ccc(Br)s1)c1nc2cc3c(cc2s1)OCCO3.Cl`: -1.19%.
